Records with an inconclusive call do not appear. The source made the active and inactive calls. Calls come from the whole dose curve; as a rule, active = well fitted inhibition curve with a large enough effect; inconclusive = small, poorly fitted or top-dose-only effect; inactive = no such curve, though single readings can be large or run the other way.
Assay: Primary qHTS for inhibitors of La Crosse Virus (LACV) - induced cell death in SH-SY5Y cells (AID 1508616);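 note: top concentration of the series differs between compounds; 0% = infected DMSO wells and 100% = uninfected DMSO wells; higher means more rescue of cells from virus-induced death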
Details: SH-SY5Y LACV cytopathicity rescue, ATP luminescence, 6 d; series mostly up to 4.29 µM; activity change: at the top concentration
Outline: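 Protection against LACV-induced cell death is scored in SH-SY5Y cells exposed to compounds and virus (0.01 MOI) for 6 days. Data normalized to virus-infected DMSO wells and virus-free DMSO wells.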

Structure (SMILES)	activity change
O=C(O)C1(C(=O)O)CCC1.[NH2-].[NH2-].[Pt+2]	6.16% (inactive)
O=C(O)CCC(=O)Nc1ccc(S(=O)(=O)Nc2nccs2)cc1	2.13% (inactive)
Cl/C(=C\n1cncn1)c1ccc(Cl)cc1Cl	5.29% (inactive)
COc1ccc(CN(CCN(C)C)c2ncccn2)cc1	-9.7% (inactive)
CC(=O)NCCCCCC(=O)O	39.3% (inactive)
CCN1/C(=C/C=C/c2sc3ccccc3[n+]2CC)Sc2ccccc21	7.55% [at 1.78 µM] (inactive)
CCCCNc1ccc(C(=O)OCCOCCOCCOCCOCCOCCOCCOCCOCCOC)cc1	20.8% (inactive)
CC(C)Cc1ccc(CC(=O)O)cc1	14.8% (inactive)
CN1CCN(c2cc3c(cc2F)c(=O)c(C(=O)O)cn3-c2ccc(F)cc2)CC1	0.546% (inactive)

Reference: PubChem BioAssay (NCATS)
